Measurements: paper PMC7862700, “An all-to-all approach to the identification of sequence-specific readers for epigenetic DNA modifications on cytosine”

How the values were obtained:
Assay in all cases: DAPPL (digital affinity profiling via proximity ligation, sequencing); 10 mM Tris-HCl pH 7.5, 50 mM NaCl, 1 mM DTT, 4% glycerol, room temperature, 30 min; GST-TFs on glutathione beads, 16-mer random dsDNA library, 0.1% formaldehyde crosslink after washing; high values mean tight binding
[1] = target: T1, FEV (Homo sapiens, UniProt Q99581 1-238); conditions: protein: recombinant; tags: N-terminal GST; dsDNA, one strand shown
T1 sequence: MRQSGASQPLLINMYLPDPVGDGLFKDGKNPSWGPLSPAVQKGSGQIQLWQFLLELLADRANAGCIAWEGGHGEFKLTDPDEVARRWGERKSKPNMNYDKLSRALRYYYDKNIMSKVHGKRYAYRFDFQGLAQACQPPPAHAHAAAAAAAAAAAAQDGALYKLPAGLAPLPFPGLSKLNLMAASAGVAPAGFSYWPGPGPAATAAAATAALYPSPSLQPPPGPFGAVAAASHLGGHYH
Outline: (§1)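 Sequencing on an Illumina NextSeq500 followed washing, crosslinking with 0.1% formaldehyde, proximity ligation (BsaI/T4 ligase, 1 h, 37 °C) and PCR amplification of pools that had been incubated for 30 min at room temperature with 200 nmole of a random double-stranded 16-mer DNA library in Tris/NaCl/DTT/glycerol buffer. Each pool held DNA-barcoded human transcription factors, expressed in yeast as GST fusions and captured on glutathione beads, plus a tag-only sample. Binding signal is a hexamer's read frequency for a factor divided by its frequency in the tag-only sample.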

[2] = target: ETV5 (Homo sapiens, UniProt P41161 1-510); conditions: protein: recombinant; tags: N-terminal GST; dsDNA, one strand shown
Chain of ETV5 (P41161 whole entry): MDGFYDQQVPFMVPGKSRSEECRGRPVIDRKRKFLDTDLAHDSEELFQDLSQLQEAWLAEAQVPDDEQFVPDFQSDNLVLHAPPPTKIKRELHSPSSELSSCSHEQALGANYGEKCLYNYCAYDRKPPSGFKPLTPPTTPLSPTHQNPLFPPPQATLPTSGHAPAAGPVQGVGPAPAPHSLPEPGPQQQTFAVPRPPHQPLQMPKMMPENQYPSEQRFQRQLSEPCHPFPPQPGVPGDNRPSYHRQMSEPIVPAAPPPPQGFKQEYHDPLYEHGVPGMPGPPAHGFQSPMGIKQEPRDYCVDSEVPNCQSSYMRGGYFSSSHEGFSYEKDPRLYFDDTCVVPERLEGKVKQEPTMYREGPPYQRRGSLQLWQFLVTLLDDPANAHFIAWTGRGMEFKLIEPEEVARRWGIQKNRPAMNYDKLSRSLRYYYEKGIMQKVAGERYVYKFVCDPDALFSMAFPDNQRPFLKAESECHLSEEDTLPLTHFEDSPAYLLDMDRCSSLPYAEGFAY
Outline: as §1

[3] = target: HSF1 (Homo sapiens, UniProt Q00613 1-529); conditions: protein: recombinant; tags: N-terminal GST; chain copies: 3; dsDNA, one strand shown
Chain of HSF1 (Q00613 whole entry): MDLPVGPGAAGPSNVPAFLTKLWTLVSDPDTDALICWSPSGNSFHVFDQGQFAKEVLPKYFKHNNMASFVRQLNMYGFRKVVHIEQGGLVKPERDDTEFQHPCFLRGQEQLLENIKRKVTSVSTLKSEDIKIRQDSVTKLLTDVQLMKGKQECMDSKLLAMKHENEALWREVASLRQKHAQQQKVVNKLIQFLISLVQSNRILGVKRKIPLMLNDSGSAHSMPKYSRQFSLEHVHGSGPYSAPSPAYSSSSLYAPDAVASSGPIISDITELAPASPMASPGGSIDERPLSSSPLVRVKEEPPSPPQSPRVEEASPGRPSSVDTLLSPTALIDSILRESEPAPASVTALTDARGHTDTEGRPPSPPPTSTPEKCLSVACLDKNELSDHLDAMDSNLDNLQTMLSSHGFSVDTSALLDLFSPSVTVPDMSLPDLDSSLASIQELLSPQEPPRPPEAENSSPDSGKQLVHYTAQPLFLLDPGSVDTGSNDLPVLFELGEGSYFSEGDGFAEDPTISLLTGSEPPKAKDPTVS
Outline: as §1

[4] = target: T2, SPIC (Homo sapiens, UniProt Q8N5J4 1-248); conditions: protein: recombinant; tags: N-terminal GST; dsDNA, one strand shown
T2 sequence: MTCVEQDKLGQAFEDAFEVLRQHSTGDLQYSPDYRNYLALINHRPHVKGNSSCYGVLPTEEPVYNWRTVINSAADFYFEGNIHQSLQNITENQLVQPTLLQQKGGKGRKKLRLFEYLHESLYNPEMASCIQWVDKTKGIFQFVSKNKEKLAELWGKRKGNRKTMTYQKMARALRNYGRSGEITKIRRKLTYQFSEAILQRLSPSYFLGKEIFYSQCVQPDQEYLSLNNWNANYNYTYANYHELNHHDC
Outline: as §1

[5] = target: ELF4 (Homo sapiens, UniProt Q99607 1-663); conditions: protein: recombinant; tags: N-terminal GST; dsDNA, one strand shown
Chain of ELF4 (Q99607 whole entry): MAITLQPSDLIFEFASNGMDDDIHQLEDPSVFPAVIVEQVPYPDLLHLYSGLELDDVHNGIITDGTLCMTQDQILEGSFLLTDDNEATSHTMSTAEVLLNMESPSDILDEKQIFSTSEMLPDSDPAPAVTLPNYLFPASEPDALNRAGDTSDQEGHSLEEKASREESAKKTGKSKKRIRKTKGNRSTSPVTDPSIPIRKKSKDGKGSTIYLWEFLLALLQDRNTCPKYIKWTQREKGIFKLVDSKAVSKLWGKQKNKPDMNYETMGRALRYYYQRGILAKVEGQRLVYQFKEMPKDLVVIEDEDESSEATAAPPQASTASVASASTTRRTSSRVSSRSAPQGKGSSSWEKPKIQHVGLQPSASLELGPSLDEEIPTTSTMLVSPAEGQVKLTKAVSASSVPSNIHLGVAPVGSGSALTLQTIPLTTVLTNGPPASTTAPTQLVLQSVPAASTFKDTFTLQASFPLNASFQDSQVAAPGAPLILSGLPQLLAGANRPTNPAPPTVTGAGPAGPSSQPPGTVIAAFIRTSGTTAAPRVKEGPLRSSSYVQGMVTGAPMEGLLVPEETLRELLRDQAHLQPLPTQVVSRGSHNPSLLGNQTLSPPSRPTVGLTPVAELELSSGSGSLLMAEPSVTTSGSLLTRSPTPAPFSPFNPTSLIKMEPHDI
Outline: as §1

[6] = target: T3, ELK4 (Homo sapiens, UniProt P28324-2 1-405); conditions: protein: recombinant; tags: N-terminal GST; dsDNA, one strand shown
T3 sequence: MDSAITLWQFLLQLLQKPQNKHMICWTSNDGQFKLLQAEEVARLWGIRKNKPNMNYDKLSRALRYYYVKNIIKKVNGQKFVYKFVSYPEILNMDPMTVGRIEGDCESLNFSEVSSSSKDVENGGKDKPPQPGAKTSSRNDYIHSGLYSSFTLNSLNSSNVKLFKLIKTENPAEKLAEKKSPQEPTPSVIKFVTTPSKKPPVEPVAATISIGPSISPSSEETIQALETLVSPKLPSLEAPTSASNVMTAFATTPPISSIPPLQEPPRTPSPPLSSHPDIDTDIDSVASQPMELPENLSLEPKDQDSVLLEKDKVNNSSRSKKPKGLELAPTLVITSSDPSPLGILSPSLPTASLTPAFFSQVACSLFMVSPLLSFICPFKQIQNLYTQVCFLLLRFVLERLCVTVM
Outline: as §1

[7] = target: T4, ETV2 (Homo sapiens, UniProt O00321 1-342); conditions: protein: recombinant; tags: N-terminal GST; dsDNA, one strand shown
T4 sequence: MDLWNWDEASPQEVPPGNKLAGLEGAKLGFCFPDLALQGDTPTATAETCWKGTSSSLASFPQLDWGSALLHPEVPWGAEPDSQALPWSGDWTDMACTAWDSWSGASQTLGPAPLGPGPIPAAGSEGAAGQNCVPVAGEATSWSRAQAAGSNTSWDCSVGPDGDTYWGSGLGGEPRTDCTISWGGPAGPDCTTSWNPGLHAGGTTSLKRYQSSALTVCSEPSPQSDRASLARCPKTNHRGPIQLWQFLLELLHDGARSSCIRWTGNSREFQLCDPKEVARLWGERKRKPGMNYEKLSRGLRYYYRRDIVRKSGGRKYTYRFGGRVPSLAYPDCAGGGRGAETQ
Outline: as §1

[8] = target: T5, ELF3 (Homo sapiens, UniProt P78545 1-371); conditions: protein: recombinant; tags: N-terminal GST; dsDNA, one strand shown
T5 sequence: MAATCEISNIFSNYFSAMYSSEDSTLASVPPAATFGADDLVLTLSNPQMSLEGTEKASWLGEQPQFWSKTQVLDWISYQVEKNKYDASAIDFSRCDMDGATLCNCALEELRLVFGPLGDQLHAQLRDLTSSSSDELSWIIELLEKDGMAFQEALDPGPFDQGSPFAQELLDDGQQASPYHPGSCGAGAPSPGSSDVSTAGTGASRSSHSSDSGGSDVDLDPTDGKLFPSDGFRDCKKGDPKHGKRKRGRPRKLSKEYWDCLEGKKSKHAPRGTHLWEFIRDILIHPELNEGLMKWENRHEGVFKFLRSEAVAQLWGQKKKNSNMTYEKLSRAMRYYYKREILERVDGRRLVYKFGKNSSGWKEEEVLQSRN
Outline: as §1

[9] = target: CRX (Homo sapiens, UniProt O43186 1-299); conditions: protein: recombinant; tags: N-terminal GST; dsDNA, one strand shown
Chain of CRX (O43186 whole entry): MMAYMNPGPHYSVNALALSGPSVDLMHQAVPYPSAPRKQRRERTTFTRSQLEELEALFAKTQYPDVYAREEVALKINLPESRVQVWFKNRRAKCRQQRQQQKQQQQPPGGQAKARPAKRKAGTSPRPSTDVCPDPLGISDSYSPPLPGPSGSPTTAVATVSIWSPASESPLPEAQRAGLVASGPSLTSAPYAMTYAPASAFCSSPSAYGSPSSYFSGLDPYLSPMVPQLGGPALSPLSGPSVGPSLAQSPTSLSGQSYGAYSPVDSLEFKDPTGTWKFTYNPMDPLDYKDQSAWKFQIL
Outline: as §1

[10] = target: ETV1 (Homo sapiens, UniProt P50549 1-477); conditions: protein: recombinant; tags: N-terminal GST; dsDNA, one strand shown
Chain of ETV1 (P50549 whole entry): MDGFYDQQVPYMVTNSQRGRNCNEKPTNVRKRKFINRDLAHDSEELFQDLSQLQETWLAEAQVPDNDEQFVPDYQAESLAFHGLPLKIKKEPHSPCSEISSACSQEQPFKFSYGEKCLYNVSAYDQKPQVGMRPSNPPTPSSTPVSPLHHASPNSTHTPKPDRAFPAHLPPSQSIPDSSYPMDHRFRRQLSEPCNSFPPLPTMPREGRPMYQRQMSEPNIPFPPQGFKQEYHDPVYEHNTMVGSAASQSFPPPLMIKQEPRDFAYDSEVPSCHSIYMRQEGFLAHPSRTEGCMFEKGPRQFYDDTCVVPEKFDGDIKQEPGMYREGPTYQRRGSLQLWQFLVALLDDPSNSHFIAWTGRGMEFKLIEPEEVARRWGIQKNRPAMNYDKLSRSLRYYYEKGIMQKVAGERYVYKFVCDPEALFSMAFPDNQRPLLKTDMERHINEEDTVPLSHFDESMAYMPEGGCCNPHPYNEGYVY
Outline: as §1

With GATTCA the binding signal [1] was 1.08 fold enrichment (6-mer frequency, TF over GST control), the binding signal [2] was 1.08 fold enrichment (6-mer frequency, TF over GST control) and the binding signal [3] was 1.13 fold enrichment (6-mer frequency, TF over GST control). For the same sequence, the binding signal [4] was 1.14 fold enrichment (6-mer frequency, TF over GST control), the binding signal [5] was 1.15 fold enrichment (6-mer frequency, TF over GST control) and the binding signal [6] was 1.24 fold enrichment (6-mer frequency, TF over GST control). For the same sequence, the binding signal [7] was 1.08 fold enrichment (6-mer frequency, TF over GST control), the binding signal [8] was 1.26 fold enrichment (6-mer frequency, TF over GST control) and the binding signal [9] was 1.13 fold enrichment (6-mer frequency, TF over GST control). For the same sequence, the binding signal [10] was 1.15 fold enrichment (6-mer frequency, TF over GST control).
